We go through 40 molecules from PubChem BioAssay (NCI).

Compounds without any hit were thinned out: in the full panel of roughly 79,000, 15% have a hit. Values without a mark were called inactive. Calls of active or inactive are those of the source. Cut-off read from the data, not from the text of the source: active = growth inhibition above about 70%; inactive = the rest.

One experiment is described as follows: NCI Yeast Anticancer Drug Screen. Data for the cln2 rad14 strain (AID 165).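 Note: 0% = growth equal to vehicle treated cultures.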 The settings on record: S. cerevisiae cln2 rad14 strain, at 50.0 µM, stronger effect = higher value. The essentials: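 Growth inhibition, relative to vehicle-treated controls, is the read-out. The test organism is a yeast strain with defined genetic alterations, cln2 rad14.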
`CCCCCCCCCCCCCCOC(=O)C(N)Cc1ccc(O)cc1` (stereo not given): the growth inhibition was 95.1% (active).
With `CN(C)c1ccc(C(O)(Cc2cccc(C#N)c2)c2ccc(N(C)C)cc2)cc1`, the growth inhibition was 66%.
As for `O=C(NNC(=O)c1cccc(C(=O)NNC(=O)c2ccc(Cl)c(Cl)c2)n1)c1ccc(Cl)c(Cl)c1`, the growth inhibition is 81.4% (active).
The same measure, in the same setting: the value for `C=C1C(=O)O[C@H]2[C@H](OC(C)=O)[C@@H](C)CCC/C(C)=C/CC[C@@]3(C)O[C@@H]3C[C@@H]12` was 91.1% (active); that for `O=C(c1ccccc1)C1OC1c1ccccc1Cl` (stereo not given) was -52.2%; that for `[N-]=[N+]=Nc1ccc(SSCCC(=O)ON2C(=O)CCC2=O)cc1` was 97.8% (active).
In the case of `Cc1cc(N(CCC#N)CCC#N)ccc1/C(N=Nc1cccc([N+](=O)[O-])c1)=N/NC(=O)c1cc(Cl)ccc1O`, the growth inhibition was 23.9%.
For `CC(C)/C(Cl)=N\OC(=O)Nc1ccc(S(N)(=O)=O)cc1`, the growth inhibition was 45%.
For the molecule `CCCCCCCCCCCCCC(=O)OCC(O)CO` (stereo not given), the growth inhibition was 75.3% (active).
With `O=C1C=CC(=O)N1C1CCCCC1`, the growth inhibition was 99.8% (active).
`CCCCCCCCCCCC(=O)OCC1OC(n2cc(F)c(=O)[nH]c2=O)C(N)C(O)C1O` (stereo not given): the growth inhibition was 91.2% (active).
Turning to `CN(C)c1ccc(C2C=C(c3ccccc3)Oc3ccccc32)cc1` (stereo not given), the growth inhibition was 95.8% (active).
Consider `CS(=O)(=O)OCCN(CCOS(C)(=O)=O)c1ccc(C=Nc2cccc(Cl)c2)cc1`, for which the growth inhibition was 71.3% (active).
In the case of `O=C1C(=O)N(c2cc(Cl)ccc2Cl)C(=O)C(=O)C1c1nc2ccccc2o1`, the growth inhibition was 81.2% (active).
Consider `CC1=NC(=Cc2ccc(Cl)cc2)C(=O)N1n1c(-c2ccccc2)nc2ccccc2c1=O`, for which the growth inhibition is 80% (active).
Consider `C/C(=N/Nc1ccc([N+](=O)[O-])cc1[N+](=O)[O-])C1=CCC(C(C)(C)C)CC1` (stereo not given), for which the growth inhibition is 38.8%.
As for `Cc1ccc(C)c(N2C(=O)C(=O)C(c3nc4ccccc4o3)/C(=N\NC(=O)c3ccccc3O)C2=O)c1` (stereo not given), the growth inhibition is 53.6%.
`O=C(/C=C/C=C/c1ccccc1)c1ccco1`: the growth inhibition is 50.4%.
On to `O=C1CCC(=O)c2c1c(O)c1ccncc1c2O`, for which the growth inhibition was 98.5% (active).
Regarding `CNC(=O)OC(C)CN1c2ccccc2Sc2ccc(Cl)cc21` (stereo not given), the growth inhibition is 86.5% (active).
For the molecule `c1coc(C2=Nc3cccc4cccc(c34)N2)c1`, the growth inhibition is 32.5%.
Same read-out and setting: the value for `CCOC(=O)[C@]12CCC[C@@]1(O)NC(=O)c1cnccc12` was 91.2% (active).
Take `Cc1cccc(C)c1N1C(=O)C2Nc3ccccc3SC2C1=O` (stereo not given): the growth inhibition is 95.8% (active).
Still for that read-out and setting: under `CCc1cccc(C(C)(C)C)c1NC(=S)N/C=C(\c1ccccc1)S(=O)Cc1ccccc1` (stereo not given) stands 33.5%; under `CC(=O)Nc1ccc(-c2cnc3ccccc3c2)cc1`, 36.5%; under `OCC(CO)C1c2cccc3ccc4cccc1c4c23`, 67.3%.
As to `O=C1CC(=S)NC(=S)N1`, the growth inhibition is -26%.
In the case of `Cc1c2ccnc(C(N)=O)c2c(C)c2c1[nH]c1ccccc12`, the growth inhibition is 47.1%.
Still for that read-out and setting: the value for `CCC(=O)Sc1ccccc1C(=O)Nc1ccc(Cl)cc1` was 53.1%; that for `O=C(O)c1c(Cl)c(Cl)c(Cl)c(Cl)c1-c1c2cc(I)c(=O)c(I)c-2oc2c(I)c(O)c(I)cc12` was 90.2% (active).
Consider `C=C/C=C/CC=C`, for which the growth inhibition is 85.3% (active).
Take `Cc1ccccc1N1CCN(c2c3c(nc4ccccc24)CCCCC3)CC1`: the growth inhibition was 96.4% (active).
With `N/N=C(\N)c1ccc2ccc3cccnc3c2n1`, the growth inhibition is 45.9%.
`CCCCCC(CCCCC)C(=O)O`: the growth inhibition is 78% (active).
Regarding `O=Cc1cc(S(=O)(=O)c2ccc(O)c(C=O)c2)ccc1O`, the growth inhibition was 97.5% (active).
Still for that read-out and setting: under `Cc1ccc(C)c(N2C(=O)C(=O)C(c3nc4ccccc4o3)C(=O)C2=O)c1` stands 99% (active); under `COC(=O)c1cc(C)c2sc3ccccc3c2c1C`, -24.1%.
The same measure, in the same setting: under `O=C1NC(=O)N(c2ccc(Cl)c(Cl)c2)C1=O` stands 24.8%; under `Clc1ccc2oc(N3CCCCC3)nc2c1`, 98.2% (active); under `Cc1ccc(N=NC(C(=O)c2ccccc2)C(=O)c2ccccc2)cc1`, 87.9% (active).

The nature of another experiment: NCI Yeast Anticancer Drug Screen. Data for the bub3 strain (AID 167). The settings on record: S. cerevisiae bub3 mutant strain, at 5.0 µM (retest, dose inferred, filed as 0.5), stronger effect = higher value. The essentials: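 Whole-cell yeast assay. The mutant strain was incubated with compounds, and growth inhibition was determined by comparison with vehicle-treated cells.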
As to `CCCCCCCCCCCCCCOC(=O)C(N)Cc1ccc(O)cc1` (stereo not given), the growth inhibition was 3%.
For `CN(C)c1ccc(C(O)(Cc2cccc(C#N)c2)c2ccc(N(C)C)cc2)cc1`, the growth inhibition is 2%.
For `O=C(NNC(=O)c1cccc(C(=O)NNC(=O)c2ccc(Cl)c(Cl)c2)n1)c1ccc(Cl)c(Cl)c1`, the growth inhibition is 61%.
Still for that read-out and setting: under `C=C1C(=O)O[C@H]2[C@H](OC(C)=O)[C@@H](C)CCC/C(C)=C/CC[C@@]3(C)O[C@@H]3C[C@@H]12` stands 3%; under `O=C(c1ccccc1)C1OC1c1ccccc1Cl` (stereo not given), 3%.
On the same count and under the same terms, under `[N-]=[N+]=Nc1ccc(SSCCC(=O)ON2C(=O)CCC2=O)cc1` stands 2%.
As to `Cc1cc(N(CCC#N)CCC#N)ccc1/C(N=Nc1cccc([N+](=O)[O-])c1)=N/NC(=O)c1cc(Cl)ccc1O`, the growth inhibition is 8%.
Consider `CC(C)/C(Cl)=N\OC(=O)Nc1ccc(S(N)(=O)=O)cc1`, for which the growth inhibition was 7%.
`CCCCCCCCCCCCCC(=O)OCC(O)CO` (stereo not given): the growth inhibition is 1%.
As to `O=C1C=CC(=O)N1C1CCCCC1`, the growth inhibition is 90% (active).
Consider `CCCCCCCCCCCC(=O)OCC1OC(n2cc(F)c(=O)[nH]c2=O)C(N)C(O)C1O` (stereo not given), for which the growth inhibition is -11%.
Turning to `CN(C)c1ccc(C2C=C(c3ccccc3)Oc3ccccc32)cc1` (stereo not given), the growth inhibition is 93% (active).
For `CS(=O)(=O)OCCN(CCOS(C)(=O)=O)c1ccc(C=Nc2cccc(Cl)c2)cc1`, the growth inhibition was 1%.
On to `O=C1C(=O)N(c2cc(Cl)ccc2Cl)C(=O)C(=O)C1c1nc2ccccc2o1`, for which the growth inhibition is 2%.
The same measure, in the same setting: under `CC1=NC(=Cc2ccc(Cl)cc2)C(=O)N1n1c(-c2ccccc2)nc2ccccc2c1=O` stands -6%.
As for `C/C(=N/Nc1ccc([N+](=O)[O-])cc1[N+](=O)[O-])C1=CCC(C(C)(C)C)CC1` (stereo not given), the growth inhibition was -3%.
Still for that read-out and setting: the value for `Cc1ccc(C)c(N2C(=O)C(=O)C(c3nc4ccccc4o3)/C(=N\NC(=O)c3ccccc3O)C2=O)c1` (stereo not given) was 6%; that for `O=C(/C=C/C=C/c1ccccc1)c1ccco1` was -6%.
For the molecule `O=C1CCC(=O)c2c1c(O)c1ccncc1c2O`, the growth inhibition is 16%.
`CNC(=O)OC(C)CN1c2ccccc2Sc2ccc(Cl)cc21` (stereo not given): the growth inhibition is 26%.
The same measure, in the same setting: under `c1coc(C2=Nc3cccc4cccc(c34)N2)c1` stands 5%; under `CCOC(=O)[C@]12CCC[C@@]1(O)NC(=O)c1cnccc12`, -2%; under `Cc1cccc(C)c1N1C(=O)C2Nc3ccccc3SC2C1=O` (stereo not given), 1%.
For the molecule `CCc1cccc(C(C)(C)C)c1NC(=S)N/C=C(\c1ccccc1)S(=O)Cc1ccccc1` (stereo not given), the growth inhibition is -23%.
Turning to `CC(=O)Nc1ccc(-c2cnc3ccccc3c2)cc1`, the growth inhibition is -5%.
Take `OCC(CO)C1c2cccc3ccc4cccc1c4c23`: the growth inhibition was 13%.
On to `O=C1CC(=S)NC(=S)N1`, for which the growth inhibition is -2%.
For `Cc1c2ccnc(C(N)=O)c2c(C)c2c1[nH]c1ccccc12`, the growth inhibition is 7%.
For the molecule `CCC(=O)Sc1ccccc1C(=O)Nc1ccc(Cl)cc1`, the growth inhibition was 22%.
Consider `O=C(O)c1c(Cl)c(Cl)c(Cl)c(Cl)c1-c1c2cc(I)c(=O)c(I)c-2oc2c(I)c(O)c(I)cc12`, for which the growth inhibition was 98% (active).
For the molecule `C=C/C=C/CC=C`, the growth inhibition is -60%.
Consider `Cc1ccccc1N1CCN(c2c3c(nc4ccccc24)CCCCC3)CC1`, for which the growth inhibition is -9%.
Still for that read-out and setting: the value for `N/N=C(\N)c1ccc2ccc3cccnc3c2n1` was -3%; that for `CCCCCC(CCCCC)C(=O)O` was -5%; that for `O=Cc1cc(S(=O)(=O)c2ccc(O)c(C=O)c2)ccc1O` was 5%.
As for `Cc1ccc(C)c(N2C(=O)C(=O)C(c3nc4ccccc4o3)C(=O)C2=O)c1`, the growth inhibition was 13%.
For `COC(=O)c1cc(C)c2sc3ccccc3c2c1C`, the growth inhibition is -21%.
The same measure, in the same setting: under `O=C1NC(=O)N(c2ccc(Cl)c(Cl)c2)C1=O` stands -5%; under `Clc1ccc2oc(N3CCCCC3)nc2c1`, 8%.
Turning to `Cc1ccc(N=NC(C(=O)c2ccccc2)C(=O)c2ccccc2)cc1`, the growth inhibition was -3%.
